Data on 14 compounds can be found in PubChem BioAssay (Tox21).

SMILES strings stand for the structures. Inconclusive results are not listed. Calls of active or inactive are those of the source. The call rests on the fitted dose curve; in most records, active means well fitted inhibition curve with a large enough effect in the repeat runs; inconclusive means weak or mixed curves; inactive means no such curve, though single readings can be large or run the other way.
Potency means the concentration at half of the fitted maximal effect.

In the experiment the target is Cytochrome P450 3A4 (Homo sapiens) (UniProt P08684). Kind of experiment: Cytochrome P450 Family 3 Subfamily A Member 4 (CYP3A4) small molecule antagonists: luciferase reporter qHTS assay (AID 1671201). Further: nearly all actives have a fitted effect of over 50% in size. The conditions noted are these: P450-Glo CYP3A4 enzyme, luciferin luminescence, 1 h; series mostly up to 115 µM. A digest of the protocol: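 Inhibition of CYP3A4 is measured as loss of light: the enzyme converts a proluciferin substrate to luciferin, detected luminescently. Reaction ran 1 h at room temperature with NADPH regeneration after a 10 min compound preincubation.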
Chain of Cytochrome P450 3A4 (Homo sapiens) (P08684 whole entry, looked up): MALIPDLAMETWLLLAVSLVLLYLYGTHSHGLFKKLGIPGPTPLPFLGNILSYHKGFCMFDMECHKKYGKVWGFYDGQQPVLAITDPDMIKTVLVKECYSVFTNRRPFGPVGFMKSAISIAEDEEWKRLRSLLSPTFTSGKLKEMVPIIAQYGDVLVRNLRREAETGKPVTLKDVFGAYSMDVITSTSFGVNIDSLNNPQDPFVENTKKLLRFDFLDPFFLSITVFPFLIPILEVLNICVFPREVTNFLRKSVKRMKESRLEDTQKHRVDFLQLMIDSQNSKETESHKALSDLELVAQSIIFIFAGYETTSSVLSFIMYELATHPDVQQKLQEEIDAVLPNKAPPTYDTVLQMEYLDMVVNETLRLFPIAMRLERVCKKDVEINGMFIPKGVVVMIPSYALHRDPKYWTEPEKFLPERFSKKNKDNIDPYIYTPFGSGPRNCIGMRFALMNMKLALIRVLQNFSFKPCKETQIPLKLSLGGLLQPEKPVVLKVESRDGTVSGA
(In general: A reporter such as luciferase makes a cellular process visible.)
On to `Oc1ccc(C(=C(Cl)Cl)c2ccc(O)cc2)cc1`, for which the Potency is 11.2 µM (active). With `CC(C)OC(=S)S`, the Potency entry is “inactive”. To `CCCCN(CCCC)C(=S)[S-].CCCCN(CCCC)C(=S)[S-].[Zn+2]` belongs 28.3 µM (active); to `Oc1ccc(C2(c3ccc(O)cc3)c3ccccc3-c3ccccc32)cc1`, 17.8 µM (active). To `O=C(Nc1ccc2[nH]ccc2c1)c1cc2cc(F)ccc2n1Cc1cccc(F)c1` belongs 2.52 µM (active); to `CCc1ccccc1C`, “inactive”; to `COc1ccc(OC)c(CC(C)N)c1` (centres undefined), “inactive”.

Turning to `CC(Cl)CN(C)C` (centres undefined), the Potency result is “inactive”. To `CCCCCCCCCCCCCC[P+](CCCCCC)(CCCCCC)CCCCCC` (tested in a mixture with another compound) belongs 5.03 µM (active); to `CCCCCCCCCCCCCCCCCCn1cc[n+](C)c1`, 31.5 µM (active). To `c1ccc2cc3c(cc2c1)-c1cccc2cccc-3c12` belongs “inactive”; to `CN(C)S(=O)(=O)N(SC(F)(Cl)Cl)c1ccccc1`, “inactive”; to `[CH3][Hg][Cl]`, 39.8 µM (active). Regarding `C=CC(=O)OCC(COC(=O)C=C)(COC(=O)C=C)COC(=O)C=C`, the Potency was 1.26 µM (active).
